D1 potentiator: enhances dopamine response at the human D1 receptor; AID 504651; HEK293 TREx D1 cells, calcium flux, dopamine EC20 potentiation; hit rate 0.036% among 360,000; potentiation, % at 10 µM; in the data active = potentiation above about 30%
D1 antag: antagonists of human D1 dopamine receptor; P21728; HEK293 TREx D1 cells, calcium flux, dopamine EC80; active compounds read low; activity change, negative = inhibition, % at 10 µM; hit rate 3.2% among 360,000; AID 504652; in the data active = activity change below about -30%
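Using tetracycline-induced force-coupled D1 Hek293 cells and a calcium dye, signals were followed for 180 s after compound, then for 180 s after EC80 dopamine, to detect inhibitors.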
TRHR PAM: allosterically enhances the human TRH receptor. P34981. TRHR cells, fluo-8 calcium fluorescence, EC20 TRH enhancement. enhancement, % at 2 µM. hit rate 0.66% among 360,000. AID 493056; in the data active = enhancement above about 30%
Target sequence (P34981 whole entry, looked up): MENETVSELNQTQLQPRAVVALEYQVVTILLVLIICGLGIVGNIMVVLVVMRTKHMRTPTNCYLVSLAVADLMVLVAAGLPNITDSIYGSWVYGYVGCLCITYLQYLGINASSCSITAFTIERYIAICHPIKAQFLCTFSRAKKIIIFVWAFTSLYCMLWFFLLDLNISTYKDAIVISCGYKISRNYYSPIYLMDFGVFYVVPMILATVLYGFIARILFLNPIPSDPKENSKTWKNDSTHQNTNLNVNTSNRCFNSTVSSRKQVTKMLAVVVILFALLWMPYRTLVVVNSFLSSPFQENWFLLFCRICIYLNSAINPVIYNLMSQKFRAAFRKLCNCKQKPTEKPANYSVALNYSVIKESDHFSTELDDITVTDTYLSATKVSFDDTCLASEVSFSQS
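Enhancer read-out: after compound pinning and an initial kinetic agonist-mode read, an EC20 of TRH (10 nM final) was injected and fluo-8 calcium signal (Ex 480/Em 530) followed at 1 s/cycle for 100 cycles in TRHR-expressing cells.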
D1 agonist: human D1 receptor agonism; P21728; HEK293 T-REx D1 cells, calcium flux, agonist mode; activation, % at 2 µM; hit rate 1% among 360,000
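Inducible HEK293 T-REx D1 cells, force-coupled to calcium signalling, were plated at 4000 cells/well with tetracycline and held overnight at 30 C. After no-wash calcium dye loading, compound-evoked calcium rise over 180 s flagged agonists.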
TRHR agonist: TRH receptor (human) agonism. P34981. TRHR cells, calcium flux fluo-8, FDSS agonist mode. activation, % at 2 µM. hit rate 0.18% among 360,000
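Read-out: compound-evoked intracellular calcium rise in TRHR cells, fluo-8 dye, kinetic FDSS fluorescence at 1 s/cycle following a 10-cycle baseline. Cells cultured overnight before dye loading (30 min–1.5 h, RT).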
Of the large screens only hits and unclear results are named; the others gave an inactive call; ! = repeats disagree. In the library only some 4.7% were active in any assay of this set; here they are far more common. Rule as the data show it, unless noted: active = activation above about 30%; inactive = the rest.

COc1cccc(C(=O)Nc2ccc3nc(SCCOc4ccccc4)sc3c2)c1	none
Cc1ccccc1-c1ccc(C(=O)NCc2ccccc2)o1	D1 antag -42.4
O=C(Cn1cnc2c(nnn2-c2ccccc2)c1=O)NCc1ccc(F)cc1	D1 antag -59.8
Cc1cc(C)n(Cc2ccccc2Cl)n1	D1 antag -47
C=CCNC(=O)C1CC(=O)N(c2ccc(OCC(=O)Nc3ccc(C)cc3)cc2)C1 (stereo unspecified)	D1 antag -30.9
CC(C)c1nnc(N2C(=O)C(O)=C(C(=O)c3cccs3)C2c2ccccc2)s1 (stereo unspecified)	D1 agonist 270, TRHR agonist 169 (no result: D1 antag)
COc1ccc(C2(C(N)=O)CCCCC2)cc1OC	none
CCCc1cc(C(=O)N2CCCN(C)CC2)cs1	none
CCOC(=O)c1[nH]c(C)c(CCC(=O)NCc2ccc(CC)cc2)c1C	none
S=C(NCc1ccccc1)N1CCN(Cc2ccc3c(c2)OCO3)CC1	none
CCOC1(OCC)N=C(N)C2(C#N)C(c3cccc(C)c3)C12C#N (stereo unspecified)	D1 antag -82
CC(C)(C)C(=O)NC(=S)NNC(=O)C(c1ccccc1)c1ccccc1	D1 potentiator 34, D1 agonist 350, TRHR agonist 99
CCCOc1ccc(NC(=O)CC2C(=O)N(c3ccc(OC)cc3)C(=O)N2CCc2ccncc2)cc1 (stereo unspecified)	D1 antag -42
CCN(CCCNC(=O)CN1N=C(c2ccccc2)CCC1=O)c1cccc(C)c1	none
O=c1oc2c(CN3CCCCC3)c(O)ccc2cc1-c1nc2ccccc2[nH]1	TRHR PAM 40, D1 agonist 136, TRHR agonist 261
CNCCCC1Sc2ccccc2Oc2ccccc21 (stereo unspecified)	D1 antag -42
CCN(CC)CCOC(=O)c1ccc(NC(=O)c2cc3cccc(OC)c3oc2=O)cc1	none
COc1cccc(Nc2nnc(-c3cc4ccc(O)cc4oc3=O)s2)c1	D1 agonist 369, TRHR agonist 70
CCSc1cc(N2CCCC2)nc(-c2cccc(C)c2)n1	TRHR PAM 31
COc1ccc(C)cc1NC(=O)CN1CCN(C/C=C/c2ccccc2)CC1	D1 agonist 38
CCc1cccc(NC(=O)Nc2cccs2)c1	none
Cc1ccc(CN2C(=O)CSC2c2ccc(F)cc2)cc1 (stereo unspecified)	D1 antag -39.1
Cc1ccc(C(=O)NCc2ccccc2CN2CCCC2)cc1S(=O)(=O)N1CCOCC1	none
CC(C)(O)CC[C@@H](O)[C@](C)(O)C1CC[C@@]2(O)C3=CC(=O)[C@]4(O)C[C@@H](O)[C@@H](O)C[C@]4(C)C3CC[C@]12C (stereo partly specified)	D1 antag -33
CCOc1ccccc1N1CCN(C(=O)Nc2ccc(Cl)c(Cl)c2)CC1	D1 antag -35.7
O=C(NCc1ccc(F)cc1)c1ccc(S(=O)(=O)N2CCCCC2)cc1	none
CN1CCN(CCCNC(=O)c2ccc(NC(=O)C3=CSCCO3)cc2)CC1	none
O=C1CCc2ccc(OCCCCN3CCN(c4cccc(Cl)c4Cl)CC3)cc2N1	D1 antag -44 (no result: D1 potentiator, D1 agonist)
COc1ccc(/C=N\NC(=O)c2ccc(-c3ccccc3)cc2)c(OC)c1OC	TRHR PAM 30
NC(N)=NN=C1CCC(c2ccccc2)CC1 (stereo unspecified)	D1 potentiator 37
COC(CN(C)C(=O)c1cn(C)c2ccc(S(=O)(=O)N(C)C3CCCCC3)cc2c1=O)OC	TRHR PAM 31
Cc1nc2c(c(C)nn2-c2ccccc2)c(C)c1CCC(=O)Nc1ccccc1	none
CC1(C)CC(=O)N(c2cc(Cl)cc(Cl)c2)C(=O)C1	none
CCOc1cc(CNCCc2ccc(S(N)(=O)=O)cc2)ccc1OCc1ccc(Cl)cc1	D1 antag -55.6, D1 agonist 79.5
OCCCNCc1ccc(N(c2ccccc2)c2ccccc2)cc1	none
Clc1ccc(CN(CC2CCCO2)C(c2cccs2)c2nnnn2C2CCCC2)cc1 (stereo unspecified)	D1 antag -53
COc1ccc(N2CC(C(=O)Nc3cc(C)ccn3)CC2=O)cc1 (stereo unspecified)	none
S=C(NCc1ccc(Cl)cc1Cl)Nc1ccccc1	D1 antag -31
Cc1ccc(CN=c2c([N+](=O)[O-])nn(-c3cccc(Cl)c3)n2O)cc1	D1 antag -34
Cc1ccc(NC(=O)CCCNC(=O)c2ccc(Cl)cc2)c(O)c1	D1 antag -32.3
Cc1ccc(OCCCNC2CCCC2)cc1	none
Cc1cc(C(=O)Nc2cnc3ccccc3c2)ccc1[N+](=O)[O-]	D1 antag -60
CCOc1ccccc1OCCn1nc2ccccc2n1	none
S=C(NCCCN1CCOCC1)N1CCN(c2nc(-c3ccccc3)cs2)CC1	D1 agonist 87.8
CC(C(=O)Nc1ccc2c(c1)OCCO2)n1nnc(-c2ccccc2)n1 (stereo unspecified)	D1 antag -53
O=C(/C=C/c1ccccc1)Nc1nc2n(n1)C(c1ccc(Cl)cc1)C=C(c1ccccc1)N2 (stereo unspecified)	none
COc1ccc([N+](=O)[O-])cc1NC(=O)CCN1CCN(c2ccccc2OC)CC1	D1 antag -46
O=C(CN1CCC(C(=O)c2ccc(F)cc2)CC1)Nc1ccc(F)cc1	none
COc1ccc(-c2nc3scc(CCNS(=O)(=O)c4cccs4)n3n2)cc1	none (no result: D1 antag)
Cc1nc(C)c(-c2ccc(SCc3ccccc3C)nn2)s1	none
CCOC(=O)C1=C(CS(=O)(=O)c2ccccc2)NC(=O)NC1c1cccc(OC)c1 (stereo unspecified)	none
CCOc1ccccc1CNC(=O)Cn1ccc2cc(S(=O)(=O)N3CCCC3)ccc21	none
CC(=O)c1ccc(OCc2cc(C(=O)N(C)Cc3ccccn3)no2)cc1	D1 antag -73
CCc1ccc(-c2nc(SCC(=O)NCCOC)c(-c3ccc(C)cc3)[nH]2)cc1	none
Cc1cc2c(s1)c1cnn(Cc3c(C)cc(F)cc3C)c(=O)c1n2C	none
O=[N+]([O-])c1ccc(-c2ccc(/C=N/O)o2)cc1	none
Cc1cc(Br)ccc1NC(=O)c1c(C)oc2ncnc(N3CCCCC3)c12	none
Cc1ccc(S(=O)(=O)Nc2ccc(NC(=O)Nc3cccc(C(F)(F)F)c3)cc2)cc1	none
CCC(C)(C)c1ccc(OCCCC[n+]2ccc(C)cc2)c(C(C)(C)CC)c1	D1 agonist 127.4
O=C(/C=C/c1cccs1)Nc1nc(-c2ccccc2)cs1	D1 antag -36.2
C=CCn1c(SCc2cc(=O)n3cc(C)ccc3n2)nnc1-c1cccc(C)c1	none
